Laboratory results from the supplement of paper PMC10849652.
About 7,900 targets were measured; listed, in parts, are those with a hit and a random draw of the rest. About 0.6% of all pairs of compound and target were hits.

Compound: c1cn2cc(-c3ccc4cn[nH]c4c3)nc(Nc3ccc(N4CCOCC4)cc3)c2n1 [entospletinib]
Test: log2 fold change, soluble protein after heating vs DMSO (PISA); higher = thermal stabilisation; K562 cells, 10 uM, 30 min; active = over 0.2 and 3.5 SD of the protein, either way, in both replicates (recomputed)
Outline: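 K562 cells at 2×10^6 cells/mL were treated with 10 μM compound for 30 min. Aliquots were heated for 3 min across 48°C-58°C, pooled, and extracted in PBS with 0.5% NP-40 at 4°C; soluble protein was the supernatant after 21,000xg for 90 min. Soluble protein was quantified by TMTpro 16plex LC-MS/MS with channel sums equalised, and reported as log2 fold change in thermal stability against DMSO controls, with values from duplicates.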

Sequence of UniProt P55263 (P55263 whole entry, looked up): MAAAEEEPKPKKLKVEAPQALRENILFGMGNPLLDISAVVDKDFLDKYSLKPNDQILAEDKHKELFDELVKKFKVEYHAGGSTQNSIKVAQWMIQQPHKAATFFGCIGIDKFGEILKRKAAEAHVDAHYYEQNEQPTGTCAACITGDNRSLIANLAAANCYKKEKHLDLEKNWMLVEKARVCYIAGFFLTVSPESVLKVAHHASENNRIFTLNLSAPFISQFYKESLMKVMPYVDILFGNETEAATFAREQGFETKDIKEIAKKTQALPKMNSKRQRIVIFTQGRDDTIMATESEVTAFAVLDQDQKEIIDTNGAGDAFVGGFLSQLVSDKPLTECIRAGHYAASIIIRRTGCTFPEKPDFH
Sequence of UniProt P00966 (P00966 whole entry, looked up): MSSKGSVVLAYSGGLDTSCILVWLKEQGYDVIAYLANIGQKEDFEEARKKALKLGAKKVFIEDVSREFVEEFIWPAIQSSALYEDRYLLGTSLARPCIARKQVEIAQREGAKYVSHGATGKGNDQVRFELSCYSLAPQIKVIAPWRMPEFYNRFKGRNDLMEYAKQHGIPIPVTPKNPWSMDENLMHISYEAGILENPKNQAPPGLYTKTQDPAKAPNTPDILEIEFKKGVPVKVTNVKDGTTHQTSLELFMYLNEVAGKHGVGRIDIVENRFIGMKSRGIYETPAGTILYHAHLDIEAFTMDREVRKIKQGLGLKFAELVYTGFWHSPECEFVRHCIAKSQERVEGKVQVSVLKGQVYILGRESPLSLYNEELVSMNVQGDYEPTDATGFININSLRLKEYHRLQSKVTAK
Sequence of UniProt P05091 (P05091 whole entry, looked up): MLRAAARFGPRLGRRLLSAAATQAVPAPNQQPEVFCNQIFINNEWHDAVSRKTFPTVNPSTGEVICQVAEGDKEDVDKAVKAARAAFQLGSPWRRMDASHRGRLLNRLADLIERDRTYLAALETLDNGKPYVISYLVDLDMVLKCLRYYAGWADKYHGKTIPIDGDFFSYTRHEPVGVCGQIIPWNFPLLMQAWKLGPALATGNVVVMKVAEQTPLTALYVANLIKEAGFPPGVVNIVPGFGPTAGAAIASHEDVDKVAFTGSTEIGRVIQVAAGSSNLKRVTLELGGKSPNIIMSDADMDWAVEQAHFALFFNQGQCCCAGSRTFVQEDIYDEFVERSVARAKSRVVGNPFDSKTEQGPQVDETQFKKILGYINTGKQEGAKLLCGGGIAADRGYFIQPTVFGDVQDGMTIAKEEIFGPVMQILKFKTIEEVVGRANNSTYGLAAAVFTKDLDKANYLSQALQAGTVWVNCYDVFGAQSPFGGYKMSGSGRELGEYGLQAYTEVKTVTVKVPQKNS
Sequence of UniProt Q93084 (Q93084 whole entry, looked up): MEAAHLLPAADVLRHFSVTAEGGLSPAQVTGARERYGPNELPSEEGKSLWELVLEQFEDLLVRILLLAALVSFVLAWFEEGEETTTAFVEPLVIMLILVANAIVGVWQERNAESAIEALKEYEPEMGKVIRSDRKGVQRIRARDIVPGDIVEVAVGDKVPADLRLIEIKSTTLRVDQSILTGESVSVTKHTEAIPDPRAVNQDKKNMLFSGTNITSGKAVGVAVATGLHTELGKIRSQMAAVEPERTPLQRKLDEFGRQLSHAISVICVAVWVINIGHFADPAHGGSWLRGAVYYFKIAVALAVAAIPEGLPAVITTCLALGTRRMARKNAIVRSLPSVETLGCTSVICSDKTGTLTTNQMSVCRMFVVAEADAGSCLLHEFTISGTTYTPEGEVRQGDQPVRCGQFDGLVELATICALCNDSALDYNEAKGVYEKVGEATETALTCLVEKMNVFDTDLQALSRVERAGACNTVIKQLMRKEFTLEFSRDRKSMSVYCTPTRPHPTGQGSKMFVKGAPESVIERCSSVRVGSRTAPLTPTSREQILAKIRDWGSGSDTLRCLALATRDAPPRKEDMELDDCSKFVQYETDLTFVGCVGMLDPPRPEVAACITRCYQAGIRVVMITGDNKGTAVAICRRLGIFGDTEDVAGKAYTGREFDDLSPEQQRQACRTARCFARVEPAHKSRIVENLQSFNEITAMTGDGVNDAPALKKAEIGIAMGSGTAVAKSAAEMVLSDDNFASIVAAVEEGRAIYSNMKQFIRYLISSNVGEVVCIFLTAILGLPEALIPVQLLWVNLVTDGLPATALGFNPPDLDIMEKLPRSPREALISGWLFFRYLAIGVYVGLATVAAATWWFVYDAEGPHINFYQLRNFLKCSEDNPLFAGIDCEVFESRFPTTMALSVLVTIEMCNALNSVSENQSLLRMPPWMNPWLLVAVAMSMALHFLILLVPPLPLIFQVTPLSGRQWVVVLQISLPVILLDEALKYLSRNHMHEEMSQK
Sequence of UniProt P11117 (P11117 whole entry, looked up): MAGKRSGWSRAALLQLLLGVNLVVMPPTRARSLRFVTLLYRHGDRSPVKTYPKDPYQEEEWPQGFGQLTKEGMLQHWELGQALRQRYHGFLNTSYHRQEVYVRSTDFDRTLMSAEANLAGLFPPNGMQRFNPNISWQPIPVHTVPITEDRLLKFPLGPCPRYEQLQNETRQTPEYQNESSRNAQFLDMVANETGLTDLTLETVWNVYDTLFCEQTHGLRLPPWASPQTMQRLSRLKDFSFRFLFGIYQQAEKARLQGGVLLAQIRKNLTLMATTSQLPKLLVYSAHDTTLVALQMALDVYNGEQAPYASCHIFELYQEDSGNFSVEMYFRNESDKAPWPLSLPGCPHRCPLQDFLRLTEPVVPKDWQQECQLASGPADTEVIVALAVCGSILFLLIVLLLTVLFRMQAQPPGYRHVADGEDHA
Sequence of UniProt Q99758 (Q99758 whole entry, looked up): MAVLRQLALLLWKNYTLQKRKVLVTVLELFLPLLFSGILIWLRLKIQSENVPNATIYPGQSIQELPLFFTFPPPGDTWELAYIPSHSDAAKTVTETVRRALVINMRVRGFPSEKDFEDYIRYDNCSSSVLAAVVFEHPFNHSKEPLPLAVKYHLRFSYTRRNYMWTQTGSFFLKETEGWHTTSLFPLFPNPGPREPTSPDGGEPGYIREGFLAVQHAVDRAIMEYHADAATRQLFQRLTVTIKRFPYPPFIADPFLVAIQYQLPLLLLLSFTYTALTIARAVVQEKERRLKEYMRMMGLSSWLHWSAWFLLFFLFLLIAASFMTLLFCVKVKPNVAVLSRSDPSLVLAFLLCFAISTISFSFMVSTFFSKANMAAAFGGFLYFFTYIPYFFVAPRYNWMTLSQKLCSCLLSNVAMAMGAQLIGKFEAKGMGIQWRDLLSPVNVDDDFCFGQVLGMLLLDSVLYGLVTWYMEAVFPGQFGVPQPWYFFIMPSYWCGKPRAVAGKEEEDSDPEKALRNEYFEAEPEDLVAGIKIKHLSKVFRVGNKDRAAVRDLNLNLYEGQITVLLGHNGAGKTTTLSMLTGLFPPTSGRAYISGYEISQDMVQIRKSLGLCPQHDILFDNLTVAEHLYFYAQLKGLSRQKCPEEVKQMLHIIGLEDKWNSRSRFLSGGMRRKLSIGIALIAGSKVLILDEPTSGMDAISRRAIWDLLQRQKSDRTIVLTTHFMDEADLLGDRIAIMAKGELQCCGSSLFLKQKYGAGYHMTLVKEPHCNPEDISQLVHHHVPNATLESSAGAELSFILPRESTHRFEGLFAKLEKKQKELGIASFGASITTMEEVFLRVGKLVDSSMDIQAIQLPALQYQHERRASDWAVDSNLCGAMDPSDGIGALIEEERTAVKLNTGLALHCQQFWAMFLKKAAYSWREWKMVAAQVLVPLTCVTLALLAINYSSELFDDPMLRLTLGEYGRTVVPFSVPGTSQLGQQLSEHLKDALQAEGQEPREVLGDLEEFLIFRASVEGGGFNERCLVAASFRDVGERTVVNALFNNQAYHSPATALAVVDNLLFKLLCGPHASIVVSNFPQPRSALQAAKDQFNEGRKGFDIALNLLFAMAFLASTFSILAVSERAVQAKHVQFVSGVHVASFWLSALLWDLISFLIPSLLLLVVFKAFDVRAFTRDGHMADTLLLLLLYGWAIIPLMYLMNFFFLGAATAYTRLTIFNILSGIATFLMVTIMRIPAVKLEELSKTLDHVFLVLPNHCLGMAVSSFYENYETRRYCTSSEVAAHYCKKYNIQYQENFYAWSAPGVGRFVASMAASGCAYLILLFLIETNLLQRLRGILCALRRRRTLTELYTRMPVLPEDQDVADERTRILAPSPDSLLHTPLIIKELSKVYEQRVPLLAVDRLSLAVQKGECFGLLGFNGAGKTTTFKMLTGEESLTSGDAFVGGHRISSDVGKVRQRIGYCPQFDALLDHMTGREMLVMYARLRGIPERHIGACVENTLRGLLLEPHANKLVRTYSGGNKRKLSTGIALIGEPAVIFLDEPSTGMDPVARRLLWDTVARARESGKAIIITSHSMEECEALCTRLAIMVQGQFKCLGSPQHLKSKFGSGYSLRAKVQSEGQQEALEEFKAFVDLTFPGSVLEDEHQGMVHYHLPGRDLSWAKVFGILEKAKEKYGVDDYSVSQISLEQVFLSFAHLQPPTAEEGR
Sequence of UniProt Q6QNY0 (Q6QNY0 whole entry, looked up): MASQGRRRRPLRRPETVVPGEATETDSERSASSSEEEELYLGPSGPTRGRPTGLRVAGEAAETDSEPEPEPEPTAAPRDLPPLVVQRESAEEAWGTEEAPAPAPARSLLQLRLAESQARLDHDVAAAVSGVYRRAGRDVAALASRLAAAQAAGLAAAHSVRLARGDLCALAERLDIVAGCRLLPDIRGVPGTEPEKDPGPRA
Sequence of UniProt P54709 (P54709 whole entry, looked up): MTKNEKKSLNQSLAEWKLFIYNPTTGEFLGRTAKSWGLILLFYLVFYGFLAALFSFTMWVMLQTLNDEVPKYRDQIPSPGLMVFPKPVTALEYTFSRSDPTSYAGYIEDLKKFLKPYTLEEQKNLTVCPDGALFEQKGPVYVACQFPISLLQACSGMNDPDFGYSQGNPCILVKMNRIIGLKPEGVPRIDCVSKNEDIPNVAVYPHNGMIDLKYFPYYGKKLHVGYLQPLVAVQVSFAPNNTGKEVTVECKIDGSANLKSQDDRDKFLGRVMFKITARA

Row | Target | log2 fold change
1 | BLOC1S3 (UniProt Q6QNY0) | -0.079 (inactive)
2 | ACP2 (UniProt P11117) | -0.004 (inactive)
3 | ASS1 (UniProt P00966) | 0.096 (inactive)
4 | ATP2A3 isoform 2 (UniProt Q93084) | -0.036 (inactive)
5 | AMD1 (UniProt P17707) | 0.045 (inactive)
6 | ADK (UniProt P55263) | 0.082 (inactive)
7 | ABCA3 (UniProt Q99758) | 0.141 (inactive)
8 | ANK2 (UniProt Q01484) | 0.016 (inactive)
9 | AARSD1 (UniProt Q9BTE6) | -0.371 (inactive)
10 | BRIX1 (UniProt Q8TDN6) | 0.029 (inactive)
11 | AP2B1 isoform 2 (UniProt P63010) | 0.032 (inactive)
12 | AGPAT3 isoform 3 (UniProt Q9NRZ7) | -0.017 (inactive)
13 | ALDH2 isoform 2 (UniProt P05091) | 0.118 (inactive)
14 | ARFRP1 (UniProt Q13795) | 0.024 (inactive)
15 | ATP9B (UniProt O43861) | -0.134 (inactive)
16 | ATP1B3 (UniProt P54709) | -0.031 (inactive)
